Measurements as given in PubChem BioAssay (NCATS).
Records with an inconclusive call do not appear. A number with no mark means an inactive call. The source made the active and inactive calls. The call rests on the fitted dose curve; in most records, active means well fitted activation curve with a large enough effect; inconclusive means small, poorly fitted or top-dose-only effect, or another doubt; inactive means no such curve, though single readings can be large or run the other way.

molecular target: Rap guanine nucleotide exchange factor 3 (Homo sapiens) (UniProt O95398); test: Counterscreen qHTS for agonist of cAMP-regulated guanine nucleotide exchange factor 3 (EPAC1) (AID 1645889); conditions: EPAC1 Rap1B-BODIPY-GDP exchange, fluorescence; series mostly up to 154 µM; activation: at the top concentration; further: nearly all actives have a fitted effect of over 40% in size; on activation: % of control where 0% means no effect
Excerpt: Assay Provider (PI): Xiaodong Cheng Ph.D. The University of Texas Medical Branch, […], TX MLPCN Grant: NS066510 In multi-cellular eukaryotic organisms, the effects of cAMP are transduced by two ubiquitously-expressed intracellular cAMP receptors, the classic protein kinase A/cAMP-dependent protein kinase (PKA/cAPK) and the more recently discovered exchange protein directly activated by cAMP/cAMP-regulated guanine nucleotide exchange factor (EPAC/cAMP-GEF). Both PKA and EPAC are ubiquitously expressed in all tissues, and an increase in intracellular cAMP levels will lead to the activation of both PKA and EPAC. Therefore, careful dissections of the individual role and relative contribution of EPAC and PKA within the overall cAMP signaling in various model systems are critical for further elucidating the mechanism of cAMP signaling. To date no EPAC-specific antagonists and agonist, as well as isoform-specific agonists have been reported, and developing EPAC-specific pharmacological probes to determine the physiological functions that EPAC play in the overall cAMP-mediated signaling remains a major challenge within the research field. Furthermore, identified regulators of EPAC may lead to new mechanism-based therapeutic strategies specifically targeting the EPAC / cAMP-signaling components as EPAC has been implicated to play important roles in major human pathological conditions such as diabetes, heart disease, and cancer. This qHTS will be used to screen the Molecular Libraries Small Molecule Repository (MLSMR) as a concentration-titration series using the NCGC unique quantitative screening (qHTS) platform to find activators for EPAC1. In addition, this assay will also be used as a counterscreen for the EPAC2 qHTS. This fluorescent based assay is developed and validated for EPAC1 that measures exchange using EPAC effector Rap1 complex with BODIPY-GDP, a GDP analog with a tethered fluorophores. Activators are identified by monitoring the change in fluorescence signal as the exchanged free BODIPY-GDP has a reduced fluorescence compared to Rap1-bound BODIPY-GDP. Increase in signal (activation) is the desired outcome for the EPAC1 agonist while no activity in this assay is desired for the EPAC2 agonist counterscreen. Reference: [1] de Rooij, J., Zwartkruis, F. J., Verheijen, M. H., Cool, R. H., Nijman, S. M., Wittinghofer, A., and Bos, J.L. (1998) Nature 396, 474-477. Kawasaki, H., Springett, G. M., Mochizuki, N., Toki, S., Nakaya, M., Matsuda, M., Housman, D. E., and Graybiel, A. M. (1998) Science 282, 2275-2279.
EPAC1 Counterscreen PROTOCOL TABLE SEQUENCE No. (e.g., 1, 2, 3, etc.); […] (e.g., Cells, Incubation, Reagent, etc.); VALUE and DESCRIPTION. 1. Reagent. 3 uL. [1x] 250 nM Rap1B-BODIPY-GDP, and 50 uM GDP. 2a. Compound. 23 nL. Control 6,572 uM cAMP (working concentration). 2b, 2c. Compound. 23 nL. Control activator and inhibitor; 234 - 30,000 uM cAMP and 16.4 - 10,000 uM. 2d. Compound. 46 nL. MLSMR follow-up library; 0.64 - 10,000 uM. 3. Time. 15 sec, 1000rpm. Centrifuge. 4. Time. 5 min. Incubation at room temperature. 5. Detector. Fluorescence. (Read 1), Ex/Em = 480 nm / 540 nm. 6. Time. 30 min. Incubation at room temperature. 7. Detector. Fluorescence. (Read 2), Ex/Em = 480 nm/ 540 nm. 8. Reagent. 1uL. Dispense either [4x] 10 uM cAMP or buffer. 9. Time. 15 sec, 1000 rpm. Centrifuge. 10. Time. 5 min. Incubation at room temperature. 11. Detector. Fluorescence. (Read 3), Ex/Em = 480 nm / 540 nm. 12. Time. 30 min. Incubation at room temperature. 13. Detector. Fluorescence. (Read 4), Ex/Em = 480 nm / 540 nm. NOTES (numbers refer to Sequence numbers above; values are from representative experiments) 1. Medium-binding black solid-bottom Greiner plates (789176-F). Dispense 3 uL of [1x] 250 nM Rap1B-BODIPY-GDP, and 50 uM GDP into columns 1 to 48. 2a. Control compound cAMP (6,572 uM, column 3, rows 1 to 32) single pin-transferred for a [final] of 50 uM. 2b. […]
Potency means the concentration at half of the fitted maximal effect.

Compared with `Cc1cc2ccccn2c1C(=O)c1ccccc1F`, `Cn1cc([C@]2(O)C(=O)Nc3ccccc32)c2ccccc21` is lower in activation: 21.5% [at 30.8 µM] for the first, 2.4% [at 30.8 µM] for the second.

First: COc1cccc(CC(=O)Nc2ccc(S(=O)(=O)Nc3nccs3)cc2)c1
Second: CC(C)(C)c1ccc(CC(=O)N2CCC2(C)C(=O)NS(=O)(=O)c2ccccc2)cc1 (stereo not given)
The activation of the first is lower: 9.39% [at 30.8 µM] for the first, 19.6% [at 30.8 µM] for the second.

Compared with `Cc1cccc(/C(N)=N/OC(=O)Cc2cccc3ccccc23)c1`, `Cc1ccc(OCCC(=O)OCC(=O)NNC(=O)c2ccccc2)cc1` is higher in activation: -1.93% [at 30.8 µM] for the first, 0.419% [at 30.8 µM] for the second.

First: CCOc1ccc(NS(=O)(=O)c2cc3c(cc2C)N(C)CCO3)cc1
Second: COC(=O)c1ccc(OC(=O)c2ccc(OC)cc2)c(OC)c1
The activation of the first is higher: 29.5% [at 30.8 µM] for the first, 6.57% [at 30.8 µM] for the second.

First: CC(C)CNC(=O)c1[nH]c(C(F)(F)F)nc1-c1ccccc1
Second: Cc1onc(-c2ccccc2)c1C(=O)c1c[nH]c(C(=O)NCCCN2CCOCC2)c1
The activation of the first is higher: 30.5% [at 30.8 µM] for the first, -11.1% [at 30.8 µM] for the second.

Going from `COc1ccc(/C=C/C(=O)c2ccncc2)c2ccccc12` to `CCCCCCNC(=O)c1cc(-c2ccco2)nc2ccccc12`, the activation rises from 15.3% [at 30.8 µM] to 27.4% [at 30.8 µM].

Going from `Cc1nc(=O)c(-c2ccccc2)c(C)n1CCCCCC(=O)O` to `CN(Cc1ccccc1N1CCCC1)C(=O)c1cc2ccccc2o1`, the activation rises from 4.21% [at 30.8 µM] to 17.8% [at 30.8 µM].

For `Oc1ccc(/C=N/Nc2ncnc3c2ncn3Cc2ccccc2)cc1O`, the activation was 1.06% [at 30.8 µM].

Compared with `COc1ccc(N2CCN(C(=O)c3noc4c3CCCCC4)CC2)cc1`, `Cc1c(C(=O)N2CCCCC2)oc2ccc(Br)cc12` is lower in “activation” value: 8.71% for the first, 1.57% for the second.

Going from `COc1cccc(OCCOc2ccc(/C=C3\C(=N)N4N=C(S(C)(=O)=O)SC4=NC3=O)cc2OC)c1` to `COC(=O)c1cn(C(=O)c2cc(OC)c(OC)c(OC)c2)c2ccccc12`, the “activation” value falls from 10.2% to -7.57%.

Compared with `CCOc1ccccc1NC(=O)COC(=O)c1ccc(S(=O)(=O)N2CCCC2)cc1`, `CCCNC(=O)C1CCN(S(=O)(=O)c2ccc3[nH]c(=O)ccc3c2)CC1` is lower in “activation” value: 20.9% for the first, 7.6% for the second.

Compared with `CCc1nnc(NS(=O)(=O)c2ccc(Nc3ccc([N+](=O)[O-])c4nonc34)cc2)s1`, `Cc1ccc(Sc2ccc(S(=O)(=O)Nc3ccc(C(=O)O)cc3)cc2)cc1C` is lower in “activation” value: 0.652% for the first, -8.99% for the second.

First: C=CCn1c(O)c(N=NC(=O)CNC(=O)/C=C/c2ccc(OC)cc2)c2ccccc21
Second: CCOc1c(OC)cccc1C(=O)NCC1(c2ccccc2)CCCC1
The “activation” value of the first is higher: 21.8% for the first, -1.25% for the second.

Going from `Cc1ccc(S(=O)(=O)N2[C@@H](c3ccc(Br)cc3)C(C(=O)O)=CC[C@H]2c2ccc(Cl)cc2)cc1` to `COc1cc2ccccc2cc1C(=O)N1CCc2ccccc21`, the “activation” value falls from -2.15% to -2.75%.

First: COc1nc(C)cc(C)c1S(=O)(=O)c1ccccc1C
Second: COC(=O)c1cc2sc(C)cc2n1Cc1cccc(OC)c1
The “activation” value of the first is lower: -3.3% for the first, 18.8% for the second.

Compared with `CC1(C(=O)O)CCC2(C)CCC3(C)C(=CC(=O)C4C5(C)CCC(=O)C(C)(C)C5CCC43C)C2C1` (stereo not given), `CN(C(=O)CSc1nc(-c2ccc(C(C)(C)C)cc2)c(C#N)c(=O)[nH]1)C1CCCCC1` is lower in “activation” value: 10.4% for the first, -30.7% for the second.

First: O=C(Nc1ccncc1)c1ccc2ncsc2c1
Second: Cc1cccc(NC(=O)c2c(NC(=O)C(F)(F)F)sc3c2CCCCC3)c1
The “activation” value of the first is higher: 21.7% for the first, -17.4% for the second.

First: COC(=O)C1=C(C)N(Cc2ccco2)C(=O)/C1=C\c1ccc(N(C)C)cc1
Second: CCc1ccc(/C=C2\SC(=S)N(CCC(=O)Nc3cc(C)on3)C2=O)cc1
The “activation” value of the first is lower: 8.79% for the first, 12.3% for the second.

First: N#Cc1c(-c2ccccc2)nc(SCc2cccc(Cl)c2)[nH]c1=O
Second: CC1(C)CC(=O)C2=C(C1)c1c(ccc3ccccc13)NC2c1cc([N+](=O)[O-])cc([N+](=O)[O-])c1O (stereo not given)
The “activation” value of the first is higher: 16.6% for the first, 10.5% for the second.

First: O=C(NCCS(=O)(=O)N1CCN(c2cccc(Cl)c2)CC1)c1ccc2c(c1)OCO2
Second: CCCCN1C(=O)C(C(=O)OCc2ccccc2)CC2=C1CCCC2=O (stereo not given)
The “activation” value of the first is lower: -4.76% for the first, -1.55% for the second.

In the case of `Cc1cc(/C=N/NC(N)=S)c(O)c(/C=N/NC(N)=S)c1`, the Potency is reported as 6.31 µM (active).
